# Results filed as inconclusive are left out. Entries that show only a call come without a potency. Activity calls are given as the source filed them. Unless noted, calls follow the shape of the full dose curve.
# How the values were obtained:
# [1] = Cell Viability - SK-N-SH (AID 435); settings: SK-N-SH neuroblastoma cell viability qHTS; also: potency is read from the fitted curve at half-maximal effect
# Outline: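 qHTS cytotoxicity: CellTiter-Glo ATP luminescence after 40 h compound exposure of human neuroblastoma SK-N-SH cells at 37 °C. AC50 derived by Hill-equation fitting, with DMSO as basal and 100 uM tamoxifen as full inhibition.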
# [2] = Cell Viability - N2a (AID 540; active = well fitted curve in the direction sought with a large enough effect; an effect the other way counts as inactive or inconclusive; also: nearly all actives have a fitted effect of over 45% in size); settings: N2a mouse neuroblastoma cell viability; activity change, negative = cytotoxicity: at 92.2 µM (top of the series)
# Outline: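 Mouse neuroblastoma N2a cells (1500/well) were preincubated 5 hr at 37 °C, then exposed to compounds for 40 hr at 37 °C in complete medium. Viability was read as intracellular ATP by CellTiter-Glo luminescence; AC50 from Hill fits.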
# [3] = Cell Viability - NIH 3T3 (AID 541; active = well fitted curve in the direction sought with a large enough effect; an effect the other way counts as inactive or inconclusive; also: nearly all actives have a fitted effect of over 25% in size); settings: NIH 3T3 cell viability, qHTS; activity change, negative = cytotoxicity: at 92.2 µM (top of the series)
# Outline: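 NIH 3T3 mouse embryo fibroblasts (1000 cells/well) were plated in complete medium and treated with compound for 40 hr at 37 °C. Viability was read as intracellular ATP by CellTiter-Glo luminescence; AC50 values came from Hill-equation fits of concentration-response data.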
# [4] = Cell Viability - H-4-II-E (AID 543; active = well fitted curve in the direction sought with a large enough effect; an effect the other way counts as inactive or inconclusive; also: nearly all actives have a fitted effect of over 35% in size); settings: H-4-II-E rat hepatoma viability; series mostly up to 92.2 µM
# Outline: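 Rat hepatoma H-4-II-E cells (1500/well) were plated, incubated 5 hr at 37 °C, then exposed to compounds for 40 hr at 37 °C. Cellular ATP was read by CellTiter-Glo luminescence; AC50 came from Hill-equation fits of concentration-response data.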
# [5] = Cell Viability - SH-SY5Y (AID 544; active = well fitted curve in the direction sought with a large enough effect; an effect the other way counts as inactive or inconclusive; also: nearly all actives have a fitted effect of over 55% in size); settings: SH-SY5Y neuroblastoma cell viability; viability change, negative = cytotoxic: at 92.2 µM (top of the series)
# Outline: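 Human neuroblastoma SH-SY5Y cells (1500/well) in complete medium were exposed to compounds for 40 hr at 37 °C; intracellular ATP was then quantified by CellTiter-Glo luminescence after 20 min at room temperature. AC50 came from Hill-equation concentration-response fits.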
# [6] = biological target: Estrogen receptor (Homo sapiens) (UniProt P03372); assay: qHTS assay for small molecule antagonists of estrogen receptor alpha signaling (AID 588513; active = well fitted curve in the direction sought with a large enough effect in the signal ratio, with a control signal flat, not every such curve was filed as active; the % refers to the signal ratio); settings: ER-alpha-UAS-bla HEK293, beta-lactamase ratio, antagonist mode; series mostly up to 76.9 µM
# Sequence of Estrogen receptor (Homo sapiens) (P03372 whole entry, looked up): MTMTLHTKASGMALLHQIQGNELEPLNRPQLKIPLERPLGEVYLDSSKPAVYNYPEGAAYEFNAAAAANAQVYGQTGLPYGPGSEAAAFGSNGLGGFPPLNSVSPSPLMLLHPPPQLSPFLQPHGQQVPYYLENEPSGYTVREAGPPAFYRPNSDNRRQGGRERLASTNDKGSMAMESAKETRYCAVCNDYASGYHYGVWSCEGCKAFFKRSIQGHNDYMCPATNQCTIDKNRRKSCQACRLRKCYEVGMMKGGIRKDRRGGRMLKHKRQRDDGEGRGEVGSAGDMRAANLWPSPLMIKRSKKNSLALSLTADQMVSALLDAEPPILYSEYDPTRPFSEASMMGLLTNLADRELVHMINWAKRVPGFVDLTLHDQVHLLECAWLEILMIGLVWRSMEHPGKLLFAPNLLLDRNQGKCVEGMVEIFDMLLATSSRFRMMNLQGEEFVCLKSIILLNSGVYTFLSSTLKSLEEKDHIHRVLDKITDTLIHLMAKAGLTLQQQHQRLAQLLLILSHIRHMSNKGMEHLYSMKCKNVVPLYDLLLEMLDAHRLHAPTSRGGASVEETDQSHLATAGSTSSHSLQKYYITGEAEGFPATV
# Outline: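 Antagonist mode: inhibition of 0.5 nM 17-beta-estradiol-driven beta-lactamase reporter in HEK 293 ER-alpha-UAS-bla cells, 18 h at 37C, CCF4 readout after 2 h at RT. Normalised to estradiol and DMSO; titration fitted to Hill.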
# [7] = biological target: Estrogen receptor (Homo sapiens) (UniProt P03372); assay: qHTS assay for small molecule agonists of estrogen receptor alpha signaling (AID 588514); settings: ER-alpha-UAS-bla HEK293, beta-lactamase ratio, 18 h; series mostly up to 76.8 µM; also: nearly all actives have a fitted effect of over 70% in size
# Outline: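 ER-alpha-UAS-bla GripTite HEK 293 cells in medium with 2% charcoal/dextran-treated FBS were treated with compound titrations at 37 C for 18 hrs; beta-lactamase reporter read by CCF4 fluorescence after 2 hrs at RT.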
# [8] = biological target: Bile acid receptor (Homo sapiens) (UniProt Q96RI1); assay: qHTS assay for small molecule antagonists of farnesoid X receptor signaling (AID 588526); settings: HEK293T FXR-UAS-bla, beta-lactamase ratio, antagonist mode; series mostly up to 76.7 µM
# Sequence of Bile acid receptor (Homo sapiens) (Q96RI1 whole entry, looked up): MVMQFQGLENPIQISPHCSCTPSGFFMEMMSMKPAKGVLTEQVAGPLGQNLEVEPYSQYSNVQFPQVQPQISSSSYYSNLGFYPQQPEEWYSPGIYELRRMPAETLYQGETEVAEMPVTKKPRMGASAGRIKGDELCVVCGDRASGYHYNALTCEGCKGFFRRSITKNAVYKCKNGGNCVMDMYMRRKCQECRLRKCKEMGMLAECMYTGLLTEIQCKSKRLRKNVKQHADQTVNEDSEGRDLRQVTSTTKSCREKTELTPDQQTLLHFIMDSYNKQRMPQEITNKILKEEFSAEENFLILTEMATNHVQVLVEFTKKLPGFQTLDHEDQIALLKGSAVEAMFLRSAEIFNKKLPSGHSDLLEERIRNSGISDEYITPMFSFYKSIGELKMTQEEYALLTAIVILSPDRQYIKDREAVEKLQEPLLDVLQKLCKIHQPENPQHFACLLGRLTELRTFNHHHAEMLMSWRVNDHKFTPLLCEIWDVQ
# Outline: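 Antagonist mode: titrated compounds tested against chenodeoxycholic acid stimulation (normalized to 50 uM CDCA and DMSO) in GeneBLAzer HEK293T cells for 16 h. Beta-lactamase read by CCF4 fluorescence; IC50 from Hill fits.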
# [9] = biological target: Bile acid receptor (Homo sapiens) (UniProt Q96RI1); assay: qHTS assay for small molecule agonists of farnesoid X receptor signaling (AID 588527); settings: HEK293T FXR-UAS-bla, beta-lactamase ratio, 16 h; stronger effect = higher value
# Outline: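 Read-out: beta-lactamase reporter fluorescence with CCF4 substrate in GeneBLAzer FXR-UAS-bla HEK293T cells, after 16 h compound exposure at 37 C. Response scaled between DMSO basal (0%) and chenodeoxycholic acid at 100 uM (100%).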
# [10] = biological target: Peroxisome proliferator-activated receptor delta (Homo sapiens) (UniProt Q03181); assay: qHTS assay for small molecule agonists of peroxisome proliferator-activated receptor delta signaling (AID 588534); settings: HEK293T PPARdelta-UAS-bla, beta-lactamase ratio, 18 h; series mostly up to 76.7 µM
# Sequence of Peroxisome proliferator-activated receptor delta (Homo sapiens) (Q03181 whole entry, looked up): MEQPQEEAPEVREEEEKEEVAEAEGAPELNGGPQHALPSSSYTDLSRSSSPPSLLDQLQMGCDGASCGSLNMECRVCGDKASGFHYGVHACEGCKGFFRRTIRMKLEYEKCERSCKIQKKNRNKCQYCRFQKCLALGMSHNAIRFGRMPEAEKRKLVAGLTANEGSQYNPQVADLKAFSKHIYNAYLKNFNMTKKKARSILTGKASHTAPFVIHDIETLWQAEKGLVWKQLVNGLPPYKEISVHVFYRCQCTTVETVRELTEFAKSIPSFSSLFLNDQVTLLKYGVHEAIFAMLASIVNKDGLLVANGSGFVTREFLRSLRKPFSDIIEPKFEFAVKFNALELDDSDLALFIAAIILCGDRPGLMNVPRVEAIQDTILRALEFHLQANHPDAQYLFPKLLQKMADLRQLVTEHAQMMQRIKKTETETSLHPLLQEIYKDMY
# Outline: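 Cell-based beta-lactamase reporter assay run in agonist mode: cells seeded and incubated 5 hrs at 37 C, compounds added and incubated 18 hrs at 37 C. CCF4 dye fluorescence read after 2 hrs at RT; EC50 and efficacy from Hill fits.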
# [11] = qHTS assay for small molecule antagonists of peroxisome proliferator-activated receptor delta signaling (AID 588535); settings: HEK293T PPARd-UAS-bla, beta-lactamase FRET ratio, 18 h; 460 nm channel;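 also: cells co-treated with a PPAR-delta agonist as stimulator during compound exposure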
# Outline: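 Cells were seeded at 4000 per well in assay medium containing 2% charcoal/dextran FBS and held 5 hrs at 37 C. Compounds were then added for 18 hrs. CCF4 substrate was applied for 2 hrs at room temperature before fluorescence reading.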
# [12] = biological target: Retinoic acid receptor RXR-alpha (Homo sapiens) (UniProt P19793); assay: qHTS assay for small molecule agonists of retinoid X receptor alpha signaling (AID 588544); settings: HEK293T RXRa-UAS-bla, beta-lactamase reporter, 18 h; series mostly up to 76.7 µM
# Sequence of Retinoic acid receptor RXR-alpha (Homo sapiens) (P19793 whole entry, looked up): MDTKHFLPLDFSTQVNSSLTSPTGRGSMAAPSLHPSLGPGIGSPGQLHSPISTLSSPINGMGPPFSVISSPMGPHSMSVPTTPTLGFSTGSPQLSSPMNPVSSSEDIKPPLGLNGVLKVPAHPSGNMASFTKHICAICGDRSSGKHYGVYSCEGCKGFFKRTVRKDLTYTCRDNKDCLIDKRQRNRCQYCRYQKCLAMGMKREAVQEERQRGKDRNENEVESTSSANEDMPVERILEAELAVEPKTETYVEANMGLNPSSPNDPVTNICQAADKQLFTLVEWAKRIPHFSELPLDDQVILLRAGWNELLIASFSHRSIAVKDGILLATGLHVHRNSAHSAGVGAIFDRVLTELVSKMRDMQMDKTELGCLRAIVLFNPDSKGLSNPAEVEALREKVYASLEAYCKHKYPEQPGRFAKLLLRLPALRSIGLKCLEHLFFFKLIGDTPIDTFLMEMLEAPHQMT
# [13] = Cellular Toxicity (caspase-3) Jurkat (AID 655; active = well fitted curve in the direction sought with a large enough effect; an effect the other way counts as inactive or inconclusive;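 also: cells exposed to compound for 16 h at 37 °C before reading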); settings: Jurkat caspase-3 activation, luminescence; caspase-3 activation: at 92.2 µM (top of the series), DMSO = 0%, tamoxifen = 100%
# Outline: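 Luminescent Caspase-Glo 3/7 read-out (20 min, room temperature) after 16 h compound treatment at 37 C of 5000 Jurkat cells per well. AC50 derived by Hill-equation fitting, scaled between DMSO basal and 100 uM tamoxifen stimulation.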
# [14] = biological target: Glucocorticoid receptor (Homo sapiens) (UniProt P04150); assay: qHTS assay for small molecule antagonists of glucocorticoid receptor signaling (AID 588533; active = well fitted inhibition curve with a large enough effect in the signal ratio, with a control signal flat, not every such curve was filed as active; the % refers to the signal ratio); settings: HeLa MMTV-bla, GRE beta-lactamase ratio, antagonist mode, 18 h; series mostly up to 76.8 µM
# Sequence of Glucocorticoid receptor (Homo sapiens) (P04150 whole entry, looked up): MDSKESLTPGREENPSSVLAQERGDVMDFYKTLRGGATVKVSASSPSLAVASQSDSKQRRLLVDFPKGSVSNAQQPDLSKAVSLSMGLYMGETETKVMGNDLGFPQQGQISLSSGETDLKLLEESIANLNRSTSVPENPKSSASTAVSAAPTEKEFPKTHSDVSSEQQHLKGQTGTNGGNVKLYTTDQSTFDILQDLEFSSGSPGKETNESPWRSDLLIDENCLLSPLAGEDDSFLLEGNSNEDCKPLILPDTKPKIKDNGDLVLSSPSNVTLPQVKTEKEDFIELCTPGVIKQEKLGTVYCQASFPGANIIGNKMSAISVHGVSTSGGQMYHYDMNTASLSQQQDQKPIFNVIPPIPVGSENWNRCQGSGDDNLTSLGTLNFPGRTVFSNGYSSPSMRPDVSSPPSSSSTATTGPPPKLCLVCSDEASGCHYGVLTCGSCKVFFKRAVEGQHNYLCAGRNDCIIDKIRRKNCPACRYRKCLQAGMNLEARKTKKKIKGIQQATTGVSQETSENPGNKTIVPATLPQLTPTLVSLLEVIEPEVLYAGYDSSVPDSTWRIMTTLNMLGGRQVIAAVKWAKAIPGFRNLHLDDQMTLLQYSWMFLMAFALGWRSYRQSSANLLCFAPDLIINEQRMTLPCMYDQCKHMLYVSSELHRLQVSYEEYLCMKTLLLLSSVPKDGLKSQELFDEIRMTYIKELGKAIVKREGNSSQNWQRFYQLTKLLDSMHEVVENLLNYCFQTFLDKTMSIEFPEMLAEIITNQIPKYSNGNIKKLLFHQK
# Outline: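 Antagonist-mode qHTS: compound titrations added to GRE-bla HeLa cells, then dexamethasone 2 nM final; 18 h, 37 C. CCF4 FRET fluorescence normalized to dexamethasone and DMSO; IC50 from Hill fit.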
# [15] = qHTS assay for small molecule agonists of the antioxidant response element (ARE) signaling pathway (AID 651741; active = well fitted activation curve with a large enough effect in the signal ratio; the % refers to the signal ratio; also: potency is read from the fitted curve at half-maximal effect); settings: HepG2 ARE-bla reporter, beta-lactamase FRET ratio, 16 h; series mostly up to 96 µM
# Outline: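 HepG2 ARE-bla cells plated at 2,000 cells/well and incubated 5 h at 37 C/5% CO2 received 23 nL compound in DMSO. After 16 h at 37 C, LiveBLAzer B/G FRET substrate was applied for 2 h at room temperature and fluorescence read.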
# [16] = biological target: Glucocorticoid receptor (Homo sapiens) (UniProt P04150); assay: qHTS assay for small molecule agonists of glucocorticoid receptor signaling (AID 588532; active = well fitted curve in the direction sought with a large enough effect in the signal ratio, with a control signal flat; the % refers to the signal ratio); settings: HeLa MMTV-bla, beta-lactamase ratio, agonist, 18 h; stronger effect = higher value; percent of dexamethasone control, DMSO zero
# Outline: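 Cells were plated and rested 3-5 h at 37 C, compounds were added in titration and incubated 18 h, then CCF4 substrate was loaded for 2 h at RT before reading blue/green fluorescence. EC50 came from Hill-equation fitting.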
# [17] = biological target: Vitamin D3 receptor (Homo sapiens) (UniProt P11473); assay: qHTS assay for small molecule antagonists of vitamin D receptor signaling (AID 588541); settings: HEK293T VDR-UAS-bla, beta-lactamase ratio, antagonist mode; series mostly up to 76.7 µM;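 also: receptor activated by calcitriol during compound treatment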
# Sequence of Vitamin D3 receptor (Homo sapiens) (P11473 whole entry, looked up): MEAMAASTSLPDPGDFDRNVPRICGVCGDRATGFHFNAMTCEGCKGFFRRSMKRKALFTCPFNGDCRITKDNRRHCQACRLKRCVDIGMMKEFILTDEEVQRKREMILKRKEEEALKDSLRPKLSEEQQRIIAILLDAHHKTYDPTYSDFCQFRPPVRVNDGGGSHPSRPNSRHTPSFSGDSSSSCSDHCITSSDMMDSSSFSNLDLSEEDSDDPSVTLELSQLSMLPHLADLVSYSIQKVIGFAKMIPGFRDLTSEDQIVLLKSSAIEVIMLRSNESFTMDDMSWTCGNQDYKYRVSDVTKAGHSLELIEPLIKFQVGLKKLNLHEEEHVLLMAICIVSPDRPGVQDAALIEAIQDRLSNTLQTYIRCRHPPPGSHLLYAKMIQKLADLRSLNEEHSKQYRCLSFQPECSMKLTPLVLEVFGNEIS
# Outline: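 VDR-UAS-bla HEK293T cells in 2% charcoal-stripped FBS were stimulated with 1-alpha,25-dihydroxyvitamin D3 (3 nM final) plus compound for 16 h at 37 C. The beta-lactamase CCF4 readout was normalized to 50 nM agonist and DMSO, and Hill fits gave IC50.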
# [18] = qHTS assay for small molecule disruptors of the mitochondrial membrane potential - 1 hr assay (AID 651754); settings: series mostly up to 92.2 µM; also: nearly all actives have a fitted effect of over 35% in size
# Outline: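 HepG2 cells, attached overnight at 37C, were exposed to compound or DMSO vehicle for 1 hr at 37C, 5% CO2, then stained with Mito-MPS dye for 30 min. Red aggregate versus green monomer fluorescence reports membrane potential.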
# [19] = Cell Viability - BJ (AID 421); settings: BJ fibroblast viability, qHTS;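 also: potency is read from the fitted curve at half-maximal effect; cells exposed to compound for 40 hours at 37 °C before readout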
# Outline: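 Cytotoxicity in human BJ foreskin fibroblasts is scored as loss of cellular ATP after a 40-hour exposure, measured by luciferase luminescence. Controls are DMSO and 100 uM tamoxifen.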
# [20] = biological target: Peroxisome proliferator-activated receptor gamma (Homo sapiens) (UniProt P37231); assay: qHTS assay for small molecule antagonists of peroxisome proliferator-activated receptor gamma signaling (AID 588537; active = well fitted inhibition curve with a large enough effect in the signal ratio, with a control signal flat, not every such curve was filed as active; the % refers to the signal ratio;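 also: reporter cells co-stimulated with 50 nM rosiglitazone agonist during compound treatment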); settings: HEK293 PPARg-UAS-bla, beta-lactamase ratio, antagonist mode; series mostly up to 76.8 µM
# Sequence of Peroxisome proliferator-activated receptor gamma (Homo sapiens) (P37231 whole entry, looked up): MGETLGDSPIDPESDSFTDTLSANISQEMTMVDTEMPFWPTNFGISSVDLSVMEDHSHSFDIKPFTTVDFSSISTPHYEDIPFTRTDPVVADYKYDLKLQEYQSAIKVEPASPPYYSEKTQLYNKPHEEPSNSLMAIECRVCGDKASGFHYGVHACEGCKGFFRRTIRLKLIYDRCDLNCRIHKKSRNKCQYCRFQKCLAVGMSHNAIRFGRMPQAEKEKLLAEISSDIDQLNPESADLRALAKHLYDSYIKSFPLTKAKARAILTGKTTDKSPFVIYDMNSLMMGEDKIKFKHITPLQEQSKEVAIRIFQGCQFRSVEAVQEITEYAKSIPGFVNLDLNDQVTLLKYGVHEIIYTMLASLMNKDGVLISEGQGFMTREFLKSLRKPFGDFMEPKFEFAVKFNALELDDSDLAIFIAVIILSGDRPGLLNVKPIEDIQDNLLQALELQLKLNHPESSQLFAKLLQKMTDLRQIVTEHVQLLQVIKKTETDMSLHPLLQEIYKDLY
# Outline: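 Step one: plate 3000 HEK293 UAS-bla cells per well in medium with 1% stripped serum and hold 6-6.5 h at 37 C. Step two: add compound and 50 nM agonist for 16 h. Step three: CCF4 loading, fluorescence read.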
SMILES,Potency [1],Potency [2],Potency [3],Potency [4],Potency [5],Potency [6],Potency [7],outcome [8],activation [9],outcome [10],max response [11] [%],outcome [12],caspase-3 activation [13],outcome [14],Potency [15],activation [16],outcome [17],Potency [18],Potency [19],Potency [20]
C/C=C/CC#N,> 92 µM (inactive),inactive,inactive,inactive,inactive,inactive,inactive,inactive,-1.31% (inactive),inactive,-4.54,inactive,,,,,,,,
O=P(OCCCl)(OCCCl)OCCCl,> 92 µM (inactive),inactive,inactive,inactive,inactive,,,inactive,-0.898% (inactive),inactive,19.2,,-1.25% (inactive),inactive,inactive,,,,,
O=[N+]([O-])c1cccc2c([N+](=O)[O-])cccc12,> 92 µM (inactive),inactive,inactive,inactive,inactive,,,,,inactive,-9.5,inactive,0.295% (inactive),inactive,4.73 µM (active),-1.31% (inactive),,,,
Clc1cccc(Cl)c1,> 92 µM (inactive),,inactive,inactive,inactive,,,,,inactive,20.6,inactive,-0.0419% (inactive),inactive,,-3.34% (inactive),inactive,inactive,,
Brc1ccc(Oc2ccc(Br)cc2Br)c(Br)c1,> 92 µM (inactive),,,inactive,,inactive,inactive,,-1.06% (inactive),,,,,,,,,,> 92 µM (inactive),inactive
Nc1c(Br)cc([N+](=O)[O-])cc1[N+](=O)[O-],> 92 µM (inactive),,,,inactive,inactive,inactive,inactive,0.276% (inactive),inactive,33.6,inactive,,,37.6 µM (active),,inactive,,,
CN(C)c1ccc(N=Nc2ccccc2)cc1,> 92 µM (inactive),,,,,,,inactive,-4.32% (inactive),inactive,-40.3,inactive,-9.1% (inactive),,37.6 µM (active),0.929% (inactive),inactive,,,
